{"source": "PubChem BioAssay AID720700", "about": "(The Scripps Research Institute Molecular Screening Center, 2013)", "note": "In all, about 370,000 compounds went through this assay and about 3,100 (0.84%) were called active. Rule as the data show it: active = inhibition above about 9.5%; inactive = the rest. The entries come from a sample that favours actives as a whole."}
{"target": "1-phosphatidylinositol 4,5-bisphosphate phosphodiesterase gamma-1 (Homo sapiens) (UniProt P19174)", "sequence (P19174 whole entry, looked up)": "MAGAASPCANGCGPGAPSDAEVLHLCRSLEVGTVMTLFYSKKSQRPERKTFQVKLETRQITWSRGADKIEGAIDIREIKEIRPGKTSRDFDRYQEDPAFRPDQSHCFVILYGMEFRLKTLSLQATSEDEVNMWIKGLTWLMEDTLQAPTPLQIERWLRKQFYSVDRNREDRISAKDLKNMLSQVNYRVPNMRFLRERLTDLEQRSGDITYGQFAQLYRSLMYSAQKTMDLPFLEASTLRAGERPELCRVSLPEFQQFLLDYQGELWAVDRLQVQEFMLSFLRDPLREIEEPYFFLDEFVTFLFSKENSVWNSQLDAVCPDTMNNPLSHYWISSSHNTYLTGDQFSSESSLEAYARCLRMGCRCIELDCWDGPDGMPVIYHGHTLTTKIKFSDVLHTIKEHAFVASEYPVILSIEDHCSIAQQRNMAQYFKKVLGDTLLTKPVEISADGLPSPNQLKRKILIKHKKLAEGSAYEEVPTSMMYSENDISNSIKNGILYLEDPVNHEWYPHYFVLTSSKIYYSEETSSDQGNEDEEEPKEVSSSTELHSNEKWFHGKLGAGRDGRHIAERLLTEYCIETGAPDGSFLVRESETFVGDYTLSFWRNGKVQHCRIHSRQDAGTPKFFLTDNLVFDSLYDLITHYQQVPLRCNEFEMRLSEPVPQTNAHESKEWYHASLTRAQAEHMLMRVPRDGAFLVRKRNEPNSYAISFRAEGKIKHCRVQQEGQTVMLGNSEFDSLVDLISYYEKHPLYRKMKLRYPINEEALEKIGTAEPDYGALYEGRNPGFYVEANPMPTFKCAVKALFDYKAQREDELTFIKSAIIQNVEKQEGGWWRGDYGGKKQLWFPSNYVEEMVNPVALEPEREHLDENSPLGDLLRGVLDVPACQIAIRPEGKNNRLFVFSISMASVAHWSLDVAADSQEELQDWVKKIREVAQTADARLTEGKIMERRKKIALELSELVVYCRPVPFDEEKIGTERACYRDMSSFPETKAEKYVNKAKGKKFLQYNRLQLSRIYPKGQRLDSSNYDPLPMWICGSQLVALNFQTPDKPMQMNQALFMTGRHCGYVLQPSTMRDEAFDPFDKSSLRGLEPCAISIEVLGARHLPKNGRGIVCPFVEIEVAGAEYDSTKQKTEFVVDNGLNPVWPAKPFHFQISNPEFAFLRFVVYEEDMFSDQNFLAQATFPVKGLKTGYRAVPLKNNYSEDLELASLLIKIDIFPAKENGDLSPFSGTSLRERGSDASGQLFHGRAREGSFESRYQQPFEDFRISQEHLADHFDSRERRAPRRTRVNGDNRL", "assay": "blockers of human PLCG1 activity – biochemical, fluorescence, purified enzyme, primary screen (AID 720700)", "conditions": "purified PLC-gamma1, fluorogenic substrate, at 12.2 µM, active compounds read high"}
{"smiles": "O=S1(=O)c2ccc(Br)cc2OC[C@@H](Cc2ccccc2)N1Cc1cn(Cc2ccco2)nn1", "inhibition": "6.61% (inactive)"}
{"smiles": "C[C@H](CO)N1C[C@H](C)[C@@H](CN(C)C(=O)C2CCCCC2)OCc2cnnn2CCCC1=O", "inhibition": "0.86% (inactive)"}
{"smiles": "O=C(NCc1ccccc1Cl)c1ccc2c(=O)n(CC3CCCO3)c(=S)[nH]c2c1", "note": "(stereo unspecified)", "inhibition": "2.56% (inactive)"}
{"smiles": "COc1ccc(S(=O)(=O)N2CCC(C(=O)NCCC(=O)Nc3ccccc3OC)CC2)cc1", "inhibition": "0.77% (inactive)"}
{"smiles": "CCOC(=O)[C@]12CCCC3=C1N(CCC3)C(=O)[C@@H](CC(=O)NCC13CC4CC(CC(C4)C1)C3)C2", "inhibition": "0.85% (inactive)"}
{"smiles": "CSc1ccccc1NC(=O)Cc1ccc(Br)cc1", "inhibition": "3.58% (inactive)"}
{"smiles": "Cc1ccc(-c2cn(S(=O)(=O)c3cccc([N+](=O)[O-])c3)nc2N)cc1", "inhibition": "11.4% (active)"}
{"smiles": "O=C1c2ccccc2S(=O)(=O)N1CC(O)Cn1c2ccccc2c2ccccc21", "note": "(stereo unspecified)", "inhibition": "15.2% (active)"}
{"smiles": "O=C(CSc1nnc(-c2ccccn2)n1-c1ccccc1)Nc1ccc2cn[nH]c2c1", "inhibition": "3.11% (inactive)"}
{"smiles": "CSc1ccc(C=Nn2c(-c3ccc(F)cc3)n[nH]c2=S)cc1", "inhibition": "3.12% (inactive)"}
{"smiles": "Nn1c(SCC(=O)N2c3ccccc3Sc3ccccc32)nnc1-c1n[nH]c2c1CCC2", "inhibition": "1.2% (inactive)"}
{"smiles": "CN(C)[C@H]1CCN(c2cccc3c2S(=O)(=O)N2CC[C@H](C2)O3)C1", "inhibition": "1.23% (inactive)"}
{"smiles": "C=CCN(C(=O)[C@@H](CCCC)[C@@H](O)c1ccc(Cl)cc1)c1ccccc1", "inhibition": "-0.11% (inactive)"}
{"smiles": "Cc1cc(NS(=O)(=O)c2ccc(NC(=O)CSc3nnc(SCc4ccc(F)cc4)s3)cc2)nc(C)n1", "inhibition": "6.25% (inactive)"}
{"smiles": "O=C(CCS(=O)(=O)c1ccccc1)Nc1ccc(Cl)c(Cl)c1", "inhibition": "-5.17% (inactive)"}
{"smiles": "Cc1ccc(-c2nc(C3CCCN(S(=O)(=O)c4ccc(Br)s4)C3)no2)cc1", "note": "(stereo unspecified)", "inhibition": "0.61% (inactive)"}
{"smiles": "CCOc1cccc(-c2nnc3sc(COc4ccc(OC)cc4)nn23)c1", "inhibition": "10.2% (active)"}
{"smiles": "CCOC(=O)[C@]12CCCC3=C1N(CCC3)C(=O)[C@@H](CC(=O)NCc1cccs1)C2", "inhibition": "-0.59% (inactive)"}
{"smiles": "Cc1[nH]c(C)c(S(=O)(=O)N2CCN(c3cccc(C(F)(F)F)c3)CC2)c1C(=O)N1CCCCC1", "inhibition": "0.49% (inactive)"}
{"smiles": "CCN1CCN(C(=O)c2ccccc2N(C)S(=O)(=O)c2ccc(C)cc2)CC1", "inhibition": "2.78% (inactive)"}
{"smiles": "N#Cc1c(NC(=O)C2CCCO2)sc2c1CCCCC2", "note": "(stereo unspecified)", "inhibition": "12.2% (active)"}
{"smiles": "COC(=O)[C@H](C(C)C)N(CCc1cn(Cc2ccccc2)nn1)S(=O)(=O)c1ccc(F)cc1Br", "inhibition": "1.89% (inactive)"}
{"smiles": "COC(=O)[C@]12C[C@H](CC(=O)NCc3ccccc3)C(=O)N(Cc3ccccc3)C1=C[C@H](COCc1ccccc1)O[C@@H]2C", "inhibition": "8.06% (inactive)"}
{"smiles": "CCOC(=O)N1CCC(C(N)=O)CC1", "inhibition": "-1.53% (inactive)"}
{"smiles": "O=C(NCCCc1ccccc1)[C@H](Cc1ccccc1)NC1(C(=O)NCCc2c[nH]c3ccccc23)CCC1", "inhibition": "-0.08% (inactive)"}
{"smiles": "O=C(CCCCCN1C(=O)C2C3C=CC(C3)C2C1=O)Nc1ccccn1", "note": "(stereo unspecified)", "inhibition": "1.47% (inactive)"}
{"smiles": "CC(CCN1CCC(C(O)(c2ccccc2)c2ccccc2)CC1)Oc1ccc(Cl)cc1", "note": "(stereo unspecified)", "inhibition": "3.75% (inactive)"}
{"smiles": "O=c1c2ccccc2nnn1CSc1nnnn1-c1ccccc1", "inhibition": "2.24% (inactive)"}
{"smiles": "COc1cccc(CNC(=O)C2CCCN(c3nc4ccccc4o3)C2)c1OC", "note": "(stereo unspecified)", "inhibition": "0.94% (inactive)"}
{"smiles": "C=CCN1C(C(=O)OC)CN(Cc2cn(Cc3ccccc3)nn2)CCS1(=O)=O", "note": "(stereo unspecified)", "inhibition": "2.03% (inactive)"}
{"smiles": "O=C(CCl)NC1CCCCN(Cc2cccc(C(F)(F)F)c2)C1=O", "note": "(stereo unspecified)", "inhibition": "-1.65% (inactive)"}
{"smiles": "CC(C)CCSc1ncnc2c1oc1nc3c(cc12)COC(C)(C)C3", "inhibition": "10.6% (active)"}
{"smiles": "COC(=O)CN1C(=O)C(O)=C(C(C)=O)C1c1ccc([N+](=O)[O-])cc1", "note": "(stereo unspecified)", "inhibition": "10.5% (active)"}
{"smiles": "COc1ccc(C2C(C(C)=O)=C(O)C(=O)N2CCc2c[nH]c3ccccc23)cc1", "note": "(stereo unspecified)", "inhibition": "0.47% (inactive)"}
{"smiles": "CCOC(=O)C1CCN(C(=O)c2cccc(S(=O)(=O)N(CC)c3ccccc3)c2)CC1", "inhibition": "1.63% (inactive)"}
{"smiles": "COc1ccc(C2Nc3ccccc3C(=O)N2Cc2cccs2)cc1COc1c(C)cccc1C", "note": "(stereo unspecified)", "inhibition": "-106% (inactive)"}
{"smiles": "Cc1ccc(S(=O)(=O)N2CCCCC2)cc1NC(=O)CCNC(=O)c1ccccc1", "inhibition": "11.6% (active)"}
{"smiles": "C[C@H](C(=O)N(C)c1ccccc1)[C@@H](O)c1ccc(Cl)cc1", "inhibition": "0.47% (inactive)"}
{"smiles": "COC(=O)[C@]12C[C@H](CC(=O)NCc3cccc4ccccc34)C(=O)N(CCc3ccc(OC)c(OC)c3)C1=C[C@H](C1CCCC1)O[C@@H]2C", "inhibition": "4.89% (inactive)"}
{"smiles": "O=C(OCC#CCSc1nnc(-c2ccco2)o1)c1ccc(F)cc1", "inhibition": "-0.72% (inactive)"}
{"smiles": "Cc1ccc(OCCNC(=O)CN2C(=O)NC3(CCCC3)C2=O)cc1", "inhibition": "0.18% (inactive)"}
{"smiles": "Cc1ccc(C(c2nnnn2CS(=O)(=O)c2ccc(C)cc2)N2CCC(C)CC2)cc1", "note": "(stereo unspecified)", "inhibition": "0.22% (inactive)"}
{"smiles": "Cc1ccc(NS(=O)(=O)c2ccc(N/N=C/c3ccccc3OCC(=O)O)c([N+](=O)[O-])c2)c(C)c1", "inhibition": "10.8% (active)"}
{"smiles": "CCC(C)[C@@H](C(=O)OC)N(CCc1cn(Cc2ccccc2)nn1)S(=O)(=O)c1ccccc1Br", "note": "(stereo partly specified)", "inhibition": "2.53% (inactive)"}
{"smiles": "O=C(CN1CCCc2ccccc21)NCc1ccc(F)cc1", "inhibition": "-1.61% (inactive)"}
{"smiles": "CC(c1ccc(N)cc1)c1cn(C)c2ccccc12", "note": "(stereo unspecified)", "inhibition": "0.79% (inactive)"}
{"smiles": "CC(C)N1CCCCC(NC(=O)C(C)(C)C)C1=O", "note": "(stereo unspecified)", "inhibition": "-0.44% (inactive)"}
{"smiles": "CC(C)CC1C(=O)N(Cc2cn(CC3CCCCC3)nn2)CCS(=O)(=O)N1Cc1ccc(-c2ccc(Cl)cc2)cc1", "note": "(stereo unspecified)", "inhibition": "1.82% (inactive)"}
{"smiles": "N#Cc1c(NC(=O)c2ccc(N3CCOCC3)c([N+](=O)[O-])c2)sc2c1CCCC2", "inhibition": "3.4% (inactive)"}
{"smiles": "O=C1CS(=O)CN1c1ccc(Oc2ccccc2)cc1", "note": "(stereo unspecified)", "inhibition": "12% (active)"}
{"smiles": "CCOC(=O)[C@]12CCCCC/C=C\\1N(Cc1ccc(OC)cc1)C(=O)[C@H]2CC(=O)N1CCOCC1", "inhibition": "-0.42% (inactive)"}
{"smiles": "COc1ccccc1C(=O)Nc1ccc(OCC(=O)N2CCCCC2)cc1", "inhibition": "3.96% (inactive)"}
{"smiles": "COC(=O)[C@]12C[C@H](CC(=O)NCc3ccccc3)C(=O)N(CCc3ccc(OC)c(OC)c3)C1=C[C@H](C(C)(C)C)O[C@@H]2C", "inhibition": "1.65% (inactive)"}
{"smiles": "O=C(NCC12CC3CC(C1)CC(CNC(=O)N1CCCC1)(C3)C2)N1CCCC1", "inhibition": "-0.47% (inactive)"}
{"smiles": "COc1ccccc1C(=O)Nc1cccc(C(=O)N2CCOCC2)c1", "inhibition": "12.6% (active)"}
{"smiles": "CC(C)CSc1nnc(-c2cccnc2)n1Cc1ccccc1", "inhibition": "0.54% (inactive)"}
{"smiles": "C[C@@H](NC(=O)c1ccccc1OCC(=O)Nc1ccc(I)cc1)C(=O)N(C)Cc1ccccc1", "inhibition": "-0.29% (inactive)"}
{"smiles": "Fc1ccc2nc(COCc3nc4ccc(F)cc4[nH]3)[nH]c2c1", "inhibition": "-0.44% (inactive)"}
{"smiles": "Oc1ccc(/C=C/c2c(F)cccc2F)c2cccnc12", "inhibition": "-12.7% (inactive)"}
{"smiles": "CCOC(=O)[C@]12CCCC=C1N(Cc1ccc(OC)cc1)C(=O)[C@@H]2CC(=O)N1CCOCC1", "inhibition": "0.69% (inactive)"}
{"smiles": "CC(NCc1ccco1)C(=O)N1CCCCC1", "note": "(stereo unspecified)", "inhibition": "-2.37% (inactive)"}
{"smiles": "COc1ccccc1CCNC(=O)C1CCN(c2nc(C)cc(C)n2)CC1", "inhibition": "-0.02% (inactive)"}
{"smiles": "COc1ccc(CCNC(=O)COC(=O)Cc2ccccc2F)cc1", "inhibition": "10.7% (active)"}
{"smiles": "CN(CCO)Cc1csc2ccc(Br)cc12", "inhibition": "1.91% (inactive)"}
{"smiles": "COC[C@@H]1CCCN1c1ccc2c(c1)O[C@H](C)CCN(C1CC1)S2(=O)=O", "inhibition": "-1.38% (inactive)"}
{"smiles": "O=C(CSc1nnc(-c2cccc(Cl)c2)n1Cc1ccco1)Nc1ccc(OCc2ccccc2)cc1", "inhibition": "2.27% (inactive)"}
{"smiles": "COc1ccc(-c2cc(-c3nnc(SCc4ccc([N+](=O)[O-])cc4)n3N)[nH]n2)cc1", "inhibition": "-0.19% (inactive)"}
{"smiles": "Cc1ccc(S(=O)(=O)N2CCCCC2)cc1NC(=O)CCNC(=O)c1ccccc1Cl", "inhibition": "6.23% (inactive)"}
{"smiles": "Cc1cc(C)nc(NC(=S)N2CCN(c3ccc(C(F)(F)F)cn3)CC2)c1", "inhibition": "0.58% (inactive)"}
{"smiles": "OC(CNCC1CCCO1)Cn1c2ccc(Br)cc2c2cc(Br)ccc21", "note": "(stereo unspecified)", "inhibition": "9.98% (active)"}
{"smiles": "CCOc1ccccc1NC(=O)COc1ccc(S(=O)(=O)N2CCCC2)cc1", "inhibition": "-0.48% (inactive)"}
{"smiles": "C=CCN(c1ccc(Cl)cc1)S(=O)(=O)c1cccc(C(=O)OCC(=O)N(C)C)c1", "inhibition": "14% (active)"}
{"smiles": "O=C(NCc1cccs1)C1CCN(S(=O)(=O)c2ccccc2[N+](=O)[O-])CC1", "inhibition": "3.22% (inactive)"}
{"smiles": "CCC(=O)OCCCN1C(=O)CCC12CCC(c1ccccc1)CC2", "note": "(stereo unspecified)", "inhibition": "1.02% (inactive)"}
{"smiles": "COc1ccc(-c2ccc(CNCCCN3CCOCC3)o2)cc1Cl", "inhibition": "1.38% (inactive)"}
{"smiles": "CCOc1c(Br)cc(/C=C2\\C(=O)N(CCC#N)N=C2C)cc1OC", "inhibition": "24.6% (active)"}
{"smiles": "O=C1c2ccccc2S(=O)(=O)N1Cc1c(F)cccc1Cl", "inhibition": "-1.51% (inactive)"}
{"smiles": "CN(CCO)c1cccc2c1S(=O)(=O)N(Cc1cn(Cc3ccc(C(F)(F)F)cc3)nn1)Cc1ccccc1O2", "inhibition": "-12.9% (inactive)"}
{"smiles": "N#CCC[C@H]1CC[C@]2(CCCN(Cc3ccc(Cl)cc3)C2)O1", "inhibition": "-3.24% (inactive)"}
{"smiles": "O=C(NCC1COc2ccccc2O1)c1ccc(NC(=O)c2cc(F)ccc2F)cc1", "note": "(stereo unspecified)", "inhibition": "-4.17% (inactive)"}
{"smiles": "O=C(C(=O)N1CCN(c2ccccc2)CC1)c1ccc2c(c1)OCO2", "inhibition": "-0.77% (inactive)"}
{"smiles": "O=C(Nc1cccc([N+](=O)[O-])c1)Nn1cnnc1", "inhibition": "10.4% (active)"}
{"smiles": "COc1cc(NC(=O)COC(=O)c2ccc([N+](=O)[O-])s2)cc(OC)c1OC", "inhibition": "16.4% (active)"}
{"smiles": "O=C(NCc1ccco1)C1CCCN(S(=O)(=O)c2ccc(Cl)s2)C1", "note": "(stereo unspecified)", "inhibition": "2.2% (inactive)"}
{"smiles": "COc1ccccc1C(=O)NC1CCCCN(C(C)C)C1=O", "note": "(stereo unspecified)", "inhibition": "2.47% (inactive)"}
{"smiles": "CN(C)c1ccc(/C=C2\\NC(=S)N(Cc3ccccc3)C2=O)cc1", "inhibition": "-48.2% (inactive)"}
